Screening data: PubChem BioAssay, National Center for Advancing Translational Sciences (NCATS)
DRD3 agonist: D3 dopamine receptor (human) agonism; P35462; D3R DiscoveRx beta-arrestin cells, luminescence, 90 min; max activation, %; 410,000 tested, 0.58% active; AID 652048; in the data active = max activation above about 30%; note: 0% is about no effect
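Agonist-mode cell screen: cells plated at 1500/well and incubated overnight at 37 °C, then exposed to library compounds for 90 min at 37 °C. Detection reagent was added for 30–60 min at room temperature, and luminescence was read.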
D3 antag: antagonists of human D3 dopamine receptor; P35462; D3R cells, DiscoveRx beta-arrestin luminescence, antagonist mode; active compounds read low; max response, negative = inhibition, %; 360,000 tested, 2.5% active; AID 652054; in the data active = max response below about -50%; inconclusive = no clear call, values can overlap the other calls; note: % is set by controls: 0 for no effect and ±100 for the full control effect
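Cells plated overnight at 1500 cells/well, then exposed to library compounds with dopamine controls for 90 minutes at 37 degrees C. DiscoveRx reagent added for 30–60 minutes at room temperature; luminescence read, quantitative HTS format.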
D1 PAM: enhances dopamine response at the human D1 receptor; AID 504651; 360,000 tested, 0.036% active; potentiation, % at 10 µM; HEK293 TREx D1 cells, calcium flux, dopamine EC20 potentiation; P21728; in the data active = potentiation above about 30%; note: 0% is about no effect
Target sequence (P21728 whole entry, looked up): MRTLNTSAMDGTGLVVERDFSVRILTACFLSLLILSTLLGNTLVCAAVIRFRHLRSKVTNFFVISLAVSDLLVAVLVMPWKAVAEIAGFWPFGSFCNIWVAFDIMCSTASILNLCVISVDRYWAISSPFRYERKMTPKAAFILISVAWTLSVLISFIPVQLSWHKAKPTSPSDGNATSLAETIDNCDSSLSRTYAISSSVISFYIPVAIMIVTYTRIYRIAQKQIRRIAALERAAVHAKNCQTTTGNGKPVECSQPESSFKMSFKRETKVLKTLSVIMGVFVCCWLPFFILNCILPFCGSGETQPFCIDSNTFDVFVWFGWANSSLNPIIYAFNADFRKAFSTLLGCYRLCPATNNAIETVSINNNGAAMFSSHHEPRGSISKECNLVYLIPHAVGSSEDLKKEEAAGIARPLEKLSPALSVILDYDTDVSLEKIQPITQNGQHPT
D1 agonist: activates the human D1 dopamine receptor | P21728 | HEK293 T-REx D1 cells, calcium flux, agonist mode | activation, % at 2 µM | 360,000 tested, 1% active | AID 504660; in the data active = activation above about 30%; note: 0% is about no effect
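Agonism was scored from calcium flux recorded over 180 s (1 read/s) after pintool compound addition, following a 10-cycle baseline. Cells were inducible force-coupled HEK293 TREx D1, plated overnight at 30 C and loaded with no-wash calcium dye.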
D1 antag: blocks dopamine activation of the human D1 receptor. P21728. HEK293 TREx D1 cells, calcium flux, dopamine EC80; active compounds read low. activity change, negative = inhibition, % at 10 µM. 360,000 tested, 3.2% active. AID 504652; in the data active = activity change below about -30%; note: % is set by controls: 0 for no effect and ±100 for the full control effect
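Compound effects on dopamine-evoked calcium signalling were measured in tetracycline-induced HEK293 Trex D1 cells. Dopamine at EC80 followed a 180 s compound pre-read, and fluorescence was tracked kinetically for 180 s more.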
* marks the source's active call; other numbers are inactive results; u = inconclusive; x = no result shown. This is a sample that favours compounds with a hit; in the whole collection about 6% have one here.

SMILES	DRD3 agonist	D3 antag	D1 PAM	D1 agonist	D1 antag
COc1ccc(C(=O)Nc2nc3n(n2)C(c2ccccc2)C=C(c2ccccc2)N3)cc1 (stereo unspecified)	4.3	x	-4.5	31.9*	-13.2
OC(CNCc1ccccc1)COc1ccccc1 (stereo unspecified)	-38.2	-22.8	-8.6	6.6	18.7
COc1ccc(CCNC(=O)c2c(C)oc3nc(C)nc(N4CCOCC4)c23)cc1OC	1.8	x	-1.2	0.5	-10.0
Cc1ccc(C(=O)Nc2ccc(C(=O)OCc3cc(=O)n4c5c(sc4n3)CCCC5)cc2)cc1	1.4	x	-0.7	2.8	-17.8
Cn1cccc1C(=O)NC(=O)COC(=O)c1ccccc1O	-1.2	10.1	-3.1	8.0	0.2
O=C(Oc1ccccc1)c1ccc(COC(=O)c2cnccn2)cc1	-2.0	-106.4*	-7.6	7.4	-14.3
Cc1ccc(S(=O)(=O)NCCC2=CCCCC2)cc1	-2.8	-1.5	-4.5	8.4	-22.4
Cn1nc(C(F)(F)F)cc1C(=O)NC1CCCCCC1	40.4*	32.1	-1.3	-0.8	-11.5
O=C(Nc1ccccc1O)c1ccc(NC(=O)C2CC2)cc1	-5.2	-18.4	-4.6	0.3	-33.3*
CCCCCCCCCCOC(=O)Cn1c(COc2ccccc2OC)[n+](C)c2ccccc21	-11.2	-5.2	16.9	182.6*	-22.5
N#C/C(=C/c1ccncc1)c1nc2ccccc2s1	0.6	u	-2.1	100.9*	1.0
CN(C)c1cccc(/C=C(\C#N)c2ccccc2)c1	0.8	-11.3	-0.1	-0.6	-32.1*
COc1cccc(-n2c(C)nnc2SCC(=O)Nc2ccccc2N2CCOCC2)c1	-4.5	9.4	-0.8	1.4	-20.1
O=C(COc1cc2oc(=O)c3c(c2cc1Cl)CCCC3)N1C[C@H]2C[C@@H](C1)c1cccc(=O)n1C2	-17.9	-57.8*	-4.2	4.2	-0.2
Cc1onc(-c2ccccc2)c1-c1nnc(-c2ccccc2C(F)(F)F)o1	1.7	8.1	1.8	14.5	2.0
COc1cc(OC)cc(-n2nnnc2SCC(=O)NC2CCCC2)c1	3.1	-71.3*	4.8	-2.7	0.0
CCOc1ccc2oc(=O)cc(CN3CCN(Cc4ccccc4)CC3)c2c1	-19.9	0.6	-8.8	2.5	-9.4
CCC(C)NC(=O)Cn1c(=O)n(-c2ccc(C)c(C)c2)c(=O)c2c3c(sc21)CCCCC3 (stereo unspecified)	7.7	x	0.9	2.9	14.0
Cc1ccc(OCc2cc(C(=O)N3CCC(Oc4cccnc4)CC3)no2)cc1C	5.7	13.0	-8.0	13.6	-7.6
CN1C2CCC1CC(NC(=O)CSc1ccc(Cl)cc1)C2 (stereo unspecified)	-1.3	0.4	-2.9	2.6	5.2
C=Cc1ccc(S(=O)(=O)O)cc1	-7.5	x	x	x	x
CC1=NN(c2ccccc2)C(=O)/C1=C/C=C/C=C/N(C)C	-15.8	-69.0*	0.1	5.3	7.0
N#C/C(=N\Nc1ccc(Cl)cc1)C(=O)c1ccsc1	12.7	-10.3	-2.8	21.9	-20.3
O=C(C/C(=N/O)c1ccccc1O)C(F)F	-8.3	-17.7	-7.2	3.1	-32.5*
N#Cc1c(-c2ccccc2)cc(C2CC2)nc1N	-0.7	11.9	-7.5	30.6*	-12.2
SMILES	DRD3 agonist	D3 antag	D1 PAM	D1 agonist	D1 antag
Cc1ccc(-c2nc3ccccc3c(=O)n2NC(=O)c2cccs2)cc1	3.0	-51.0*	3.2	3.5	-0.1
O=c1cc(CN2CCN(S(=O)(=O)c3ccc(Cl)cc3)CC2)nc2sc(-c3ccccc3F)nn12	3.7	x	-2.8	-1.1	-36.6*
Cc1csc(C2=C(O)CN(CCc3ccccc3)C2=N)n1	-25.5	-5.2	-10.2	-0.4	-39.6*
Cc1cccc(CNC(=O)c2cccc(NC(=O)N3CCSc4ncccc43)c2)c1	1.3	x	-4.1	1.2	-34.9*
COc1ccc(C(=O)N2CCC(C(=O)Nc3ccc4c(c3)OCO4)CC2)cc1	0.8	-15.6	2.4	-1.3	25.2
CCN(C)C1CN(Cc2cn(CCCC(=O)OC)nn2)S(=O)(=O)C1 (stereo unspecified)	1.8	3.0	x	x	x
C/C(=N/NC(=O)c1ccc(C(C)(C)C)cc1)c1ccccn1	-51.0	-114.5*	x	x	x
CC(C)CNC(=O)N1CCN(S(=O)(=O)c2ccc3c(ccn3C)c2)CC1	-1.2	x	-0.1	0.5	-7.9
CCCOC(=O)CN1C(=O)c2ccc(C(=O)OCCC)cc2C1=O	7.2	5.9	-4.2	0.3	-27.8
